According to PubChem BioAssay (NCI):
Compounds without any hit were thinned out: in the full panel of roughly 83,000, 20% have a hit.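 Method: cells in 96-well plates; compound added at one concentration; 48 h incubation; percent growth measured; values under 10 scored active.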 Unmarked numbers belong to inactive results. Active and inactive are the calls of the source.

The molecules below were run on CCRF-CEM leukemia (assay: NCI-60 one-dose screen, 48 h (100 = growth as untreated, 0 = no growth, -100 = all killed)). Conditions: 10 µM unless noted.

| Compound | growth |
| --- | --- |
| N#Cc1c(N)n(C2OC(CO)C(O)C2O)c2ncnc(N)c12 (centres undefined) | -45.1% (active) |
| CCOC(=O)C1=C(C)NC(SCc2nnc(-c3ccc(Cl)cc3)o2)=NC1c1ccc(Cl)cc1 (centres undefined) | 39.7% |
| Cc1cc(C)c2c(NC(=O)Nc3ccc(Cl)c(Cl)c3)n[nH]c2n1 | 102% |
| Brc1ccccc1Cn1c(-c2cncs2)nc2ccccc21 | 78% |
| CC(C)(C)c1ccc(Cn2c(-c3nonc3N)nc3ccccc32)cc1 | 46.7% |
| COc1ccc(Nc2ncnc3c2sc2nc(C)cc(C)c23)cc1 | 104% |
| CCCc1n(Cc2ccc3ccccc3n2)cc[n+]1Cc1ccc2ccccc2n1 | 36.2% |
| O=c1[nH]cnc2nc[nH]c12 | 120% |
| CCOc1cccc(/C=N/NC(=O)c2ccc(Nc3ccnc(C(F)(F)F)c3)cc2)c1O | -30.8% (active) |

These molecules were tested on MOLT-4 leukemia in the same assay as above. Conditions: 10 µM unless noted.

| Compound | growth |
| --- | --- |
| COc1ccc(C2CC(c3ccc(Nc4ccnc5cc(Cl)ccc45)cc3)=NN2c2ccccc2)cc1 (centres undefined) | 52.3% |
| CCCCc1n(Cc2ccc3ccccc3n2)cc[n+]1Cc1ccc2ccccc2n1 | 14.9% |
| NC(=O)c1noc(C(=O)c2ccccc2)c1N | 95.1% |
| COc1ccc(/C=C(/C(=O)N2CCN(c3ccccc3)CC2)c2cc(OC)c(OC)c(OC)c2)cc1O | 8.78% (active) |
| Fc1ccc(-c2ccnc3nc(-c4ccncc4)nn23)cc1 | 94.9% |
| O=C1CC2(O)CSc3nc(=O)cc(n32)N1 (centres undefined) | 107% |
| CCOC(=O)C1=C(C)NC(SCc2nnc(-c3ccc(Cl)cc3)o2)=NC1c1ccc(Br)cc1 (centres undefined) | 8.29% (active) |
| CN(C)CCOc1nc2c3cccnc3cc(-c3cccc(Cl)c3)c2c2ncccc12 | -9.06% (active) |
| O=C1/C(=C\c2cccn2Cc2ccc(Cl)cc2)c2ccccc2N1c1c(Cl)cccc1Cl | 75.1% |
| CCOC(CN1CCN(CC(C)C(=O)c2ccccc2)CC1)c1ccccc1 (centres undefined) | 105% |
| COc1ccc(/C(=C\c2cc(OC)c(OC)c(OC)c2)C(=O)N2CCNCC2)cc1 | 87.2% |
| COc1ccc2[nH]c(C(=O)OCc3ccc4cccc(O)c4n3)cc2c1 | -11.5% (active) |
| O=C(CCc1nc2sc3c(c2c(=O)[nH]1)CCC3)NCc1cn(-c2ccccc2)nc1-c1ccccc1 | 59.6% |
| COc1ccc(-c2nc(-c3ccccc3OCc3ccccc3OC)nc(C)c2C(C)=O)cc1 | 62.4% |
| [Ag].[Ag].[NH-]S(=O)(=O)c1ccc(N=Nc2cc(N=Nc3ccc(S([NH-])(=O)=O)cc3)c3c(NC(=O)C(Cl)Cl)cccc3c2OC(=O)C(Cl)Cl)cc1.[c-]1nccs1.[c-]1nccs1 | 78.4% |
| COc1cc(C2CC(c3cccc(Nc4ccnc5cc(Cl)ccc45)c3)=NN2c2ccccc2)cc(OC)c1OC (centres undefined) | 74.4% |
| CCCCCCCCCCCCCCCc1cc(O)ccc1[N+](=O)[O-] | 32.2% |
| Nc1nc2c(c3ncccc13)C(c1ccccc1)Cc1ncccc1-2 (centres undefined) | 65.8% |
| O=C1/C(=C\c2cccn2C(=O)c2ccccc2)c2ccccc2N1c1c(Cl)cccc1Cl | 27.9% |
| Cc1ccc(C2CC(c3cccs3)=NN2c2ccc(S(N)(=O)=O)cc2)s1 (centres undefined) | 89.2% |
| CCSc1ccc([C@@H]2[C@@H](O)C(=O)N2c2cc(OC)c(OC)c(OC)c2)cc1 | 10.8% |
| Cc1cc(C)c2c(n1)sc1c(Nc3ccc(OCc4ccccc4)cc3)ncnc12 | 101% |
| CCOC(=O)C1=C(C)NC(SCc2nnc(-c3ccc(Cl)cc3)o2)=NC1c1ccc(Cl)cc1 (centres undefined) | 7.02% (active) |
| Cc1cc(C)c2c(NC(=O)Nc3ccc(Cl)c(Cl)c3)n[nH]c2n1 | 98.3% |
| Brc1ccccc1Cn1c(-c2cncs2)nc2ccccc21 | 77.6% |
| CC(C)(C)c1ccc(Cn2c(-c3nonc3N)nc3ccccc32)cc1 | 62.6% |
| COc1ccc(Nc2ncnc3c2sc2nc(C)cc(C)c23)cc1 | 95.9% |
| CCCc1n(Cc2ccc3ccccc3n2)cc[n+]1Cc1ccc2ccccc2n1 | 23.2% |
| CCOc1cccc(/C=N/NC(=O)c2ccc(Nc3ccnc(C(F)(F)F)c3)cc2)c1O | 31.2% |
| CN(C)CCOc1nc2c3ccncc3cc(-c3cccc(Cl)c3)c2c2cnccc12 | -14.7% (active) |
